Bioassay records (PubChem)
PINK1 expr mod – PINK1 expression modulation; 410,000 tested, 0.2% active; PINK1 immunofluorescence, high-content cytometry, 24 h; Potency, µM (series often up to 76.6 µM), without a hit: top-dose activation (PINK1 increase), usual class: activators; active = well fitted activation curve with a large enough effect; inconclusive = small, poorly fitted or top-dose-only effect; cell line not stated here; also: potency is read from the fitted curve at half-maximal effect; % of control where 0% means no effect; nearly all actives have a fitted effect of over 65% in size
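A stable cell line was treated with compounds at 5 concentrations for 24 hours, with CCCP as control. PINK1 levels and mitochondrial localization were measured by immunofluorescence with mitochondrial, cell and nuclear markers after fixation, read by laser-scanning cytometry.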
PTHR1 agonist – PTHR1 (human) receptor agonism | HEK293 GP2 PTHR1 cells, GloSensor cAMP luminescence, 1 h | Potency, µM (titrated, usually from 115 µM), inactives show at the top dose activation, most hits filed as activators | 410,000 tested, 0.075% active | AID 743266; also: potency is read from the fitted curve at half-maximal effect; nearly all actives have a fitted effect of over 55% in size
Target sequence (Q03431 whole entry, looked up): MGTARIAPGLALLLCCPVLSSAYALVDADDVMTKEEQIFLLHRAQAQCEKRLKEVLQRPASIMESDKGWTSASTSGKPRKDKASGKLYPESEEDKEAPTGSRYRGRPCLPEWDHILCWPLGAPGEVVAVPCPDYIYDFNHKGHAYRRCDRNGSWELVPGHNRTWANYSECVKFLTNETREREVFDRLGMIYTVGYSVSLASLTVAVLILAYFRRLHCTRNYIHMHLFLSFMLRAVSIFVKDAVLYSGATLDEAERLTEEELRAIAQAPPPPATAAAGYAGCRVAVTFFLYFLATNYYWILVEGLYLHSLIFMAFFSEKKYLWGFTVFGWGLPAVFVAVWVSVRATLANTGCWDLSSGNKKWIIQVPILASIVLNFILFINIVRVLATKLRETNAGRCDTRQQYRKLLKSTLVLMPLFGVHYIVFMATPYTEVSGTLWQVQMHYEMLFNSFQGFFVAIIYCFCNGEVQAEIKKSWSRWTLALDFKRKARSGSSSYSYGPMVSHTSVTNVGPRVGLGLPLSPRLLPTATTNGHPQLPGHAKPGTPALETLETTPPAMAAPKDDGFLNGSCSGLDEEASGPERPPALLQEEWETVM
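HEK-293-derived GP2 cells expressing PTHR1 and a GloSensor cAMP reporter, 3,000/well, plated overnight, given luciferin plus IBMX (each 0.5 mM as added) for 1 h at 37 °C, then compound for 1 h at 37 °C. Luminescence was read after 15 min at room temperature.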
Vif-A3F inh – Vif-A3F binding inhibition. HeLa A3F-eYFP + Vif (tagged APOBEC3F with the HIV-1 protein that degrades it), YFP fluorescence increase. Potency, µM (series often up to 46.1 µM), inactives show top-dose activity, negative = active. 390,000 tested, 0.2% active. AID 602313; also: potency is read from the fitted curve at half-maximal effect; % of control where 0% means no effect; nearly all actives have a fitted effect of over 65% in size
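HeLa cells stably expressing Vif plus C-terminally eYFP-tagged A3F were seeded, incubated overnight at 37 deg C, dosed with compound, incubated overnight again at 37 deg C. Yellow fluorescence (Ex 488/Em 500-530) reported blocked Vif-mediated A3F-eYFP degradation.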
LDHA inh – LDHA (human) enzyme inhibition; P00338; purified LDHA, NADH/diaphorase-resazurin fluorescence; hits give low values; activity change, % (values are at about 110 or 230 µM); 480,000 tested, 0.15% active; AID 1347041; in the data active = activity change below about -30%; inconclusive = mostly about -25% to -30%;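 also: plate controls were DMSO wells for no effect and wells without enzyme for full effect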
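Remaining NADH was detected by diaphorase (0.133 mg/mL) converting 37 µM resazurin to fluorescent resorufin, read at 0 and 20 minutes. The preceding 5-minute room-temperature reaction used 2 nM LDHA, 0.2 mM sodium pyruvate and 0.06 mM NADH at pH 7.4.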
Vif-APOBEC3G blk – Vif-A3G binding inhibition; HeLa A3G-eYFP + Vif (tagged APOBEC3G with the HIV-1 protein that degrades it), YFP fluorescence, overnight; Potency, µM (highest dose often 46.1 µM), for inactives: top-dose activity, negative = active, usual class: inhibitors; 410,000 tested, 0.076% active; Q9HC16; AID 602310; also: potency is read from the fitted curve at half-maximal effect; % is scaled to controls: 0 for no effect and ±100 for the full control effect; nearly all actives have a fitted effect of over 60% in size
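Read-out is eYFP fluorescence (Ex 488/Em 500-530) from Vif-expressing HeLa A3G-eYFP cells; more signal means A3G escaped Vif-mediated degradation. Cells plated overnight, compound pinned in, incubated overnight at 37 deg C.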
IDH1 R132H inh – blocks human mutant IDH1 R132H enzyme; O75874; 390,000 tested, 0.093% active; IDH1-R132H enzyme, NADPH consumption, diaphorase/resazurin fluorescence; Potency, µM (top dose mostly 76.6 µM), for the others: at the highest dose activity change, negative = inhibition, most hits filed as inhibitors; also: potency is read from the fitted curve at half-maximal effect; % is scaled to controls: 0 for no effect and ±100 for the full control effect; nearly all actives have a fitted effect of over 65% in size
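IDH1-R132H (0.5 ug/mL) preincubated 30 min with compound, then NADPH (0.016 mM) and alpha-KG (2 mM) added; 80 min at RT, pH 7.5. Remaining NADPH coupled via diaphorase/resazurin to fluorescence (540/590 nm); concentration-response curves normalized to no-enzyme control.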
The depositor's hits bear a star; i = inactive; ? = inconclusive; / = no result given; [ ] = another dose, or the depositor's remark. An excerpt weighted towards active compounds, which were near 0.59% of everything screened. Unless noted, calls follow the shape of the dose curve; as a rule, active = well fitted curve in the direction sought with a large enough effect; inconclusive = small, poorly fitted or top-dose-only effect, or another doubt; inactive = no such curve, though single readings can be large; an effect the other way counts as inactive or inconclusive.

SMILES	PINK1 expr mod	PTHR1 agonist	Vif-A3F inh	LDHA inh	Vif-APOBEC3G blk	IDH1 R132H inh
Cc1ccc(N2C(=O)NC(=O)/C(=C\C=C\c3ccco3)C2=O)cc1C	0%	-52%	22µM*	-4	?	-5%
Brc1ccc(-[n+]2c(-c3ccccc3)cc(-c3ccccc3)cc2-c2ccccc2)cc1	25µM*	-93%	-6%	-9	-16%	3%[38.3 µM]
CN1/C(=C\C=C2C(=O)NC(=O)NC2=O)C(C)(C)c2ccccc21	0%	-54%	11µM*	1	?	1%
C=CCOC(=O)C1=C(C)OC(N)=C(C(=O)OCC)C12C(=O)Nc1ccc(Br)cc12 (stereo unspecified)	/	/	/	25	/	/
C[N+](C)(C)CC(F)([N+](=O)[O-])[N+](=O)[O-]	/	/	/	-17	/	/
O=C(Nc1cccc(F)c1)c1cn(Cc2ccccc2)nc1-c1ccccc1	/	/	/	8	/	/
Clc1ccc(COC(Cn2ccnc2)c2ccc(Cl)cc2Cl)cc1 (stereo unspecified)	-1%	-84%	-5%	0	-14%	?
C[n+]1c(-c2ccccc2)cc(CCCCc2cc(-c3ccccc3)[n+](C)c(-c3ccccc3)c2)cc1-c1ccccc1	32µM*	i	2%	-5	-5%	-8%
O=C(Nc1nc2ccccc2s1)C12CC3CC(CC(C3)C1)C2	/	/	/	9	/	/
Cc1[nH]c2ccccc2c1C=C(C#N)C#N	/	/	/	6	/	/
CN1/C(=C\C=Nc2ccccc2)C(C)(C)c2ccccc21	-3%	-31%	-3%	4	-1%	-7%
O=C1NC(=O)C(=Cc2ccc(-c3ccc(S(=O)(=O)N4CCOCC4)cc3)o2)C(=O)N1	4%	-28%	?	0	3%	?
CCn1c(O)c(/C=N/NC(=O)c2ccncc2)c(=O)n(CC)c1=S	1%	-24%	7.9µM*	2	?	11%
O=C1NC(=O)N(c2ccc(Cl)cc2)C(=O)/C1=C\c1ccc(Sc2nc3ccccc3[nH]2)o1	2%	-53%	?	-76*	-27%	-9%
Oc1ccccc1-[n+]1c(-c2ccccc2)cc(-c2ccccc2)cc1-c1ccccc1	/	-5%	0%	-2	-2%	2%
O=C1NC(=O)N(c2ccccc2)C(=O)/C1=C/C=C/c1ccco1	-1%	-43%	-18%	4	?	4%
CCOC(=O)C1=C(C)OC(N)=C(C(=O)OC(C)(C)C)C12C(=O)Nc1ccccc12 (stereo unspecified)	/	/	/	-1	/	/
Cc1ccccc1CN1CCN(Cc2cccc(F)c2)CC1	/	/	/	-1	/	/
O=C1NC(=O)C(=Cc2ccc(Sc3ccccc3)o2)C(=O)N1	1%	-5%	-31%	-25	?	1%
CN1C(=O)C(Cc2ccccc2)C(=O)N(C)C1=O	1%	i	8%	-8	-1%	0%
N#CC(C#N)=NNc1ccc(S(N)(=O)=O)cc1	0%	-22%	-5%	-45*	6%	-20%
COc1ccccc1N1C(=O)NC(=O)/C(=C/c2ccc3c(c2)Cc2ccccc2-3)C1=O	-1%	-40%	1%	-33*	-15%	-9%
O=c1oc2ccccc2c(O)c1C(c1ccc([N+](=O)[O-])cc1)c1c(O)c2ccccc2oc1=O	0%	i	3%	-67*	-15%	?
COc1ccc(-c2cc(-c3ccccc3)[n+](C)c(-c3ccccc3)c2)cc1	?	-18%	13%	-3	-1%	2%
Cc1ccc(-c2cc(-c3ccc(C)cc3)[n+](-c3ccc(C(=O)O)cc3)c(-c3ccc(C)cc3)c2)cc1	3%	/	-5%	2	2%	5%
SMILES	PINK1 expr mod	PTHR1 agonist	Vif-A3F inh	LDHA inh	Vif-APOBEC3G blk	IDH1 R132H inh
CN1CC=C2C(C#N)=C(N)C(C#N)(C#N)C(c3ccncc3)C2C1 (stereo unspecified)	25µM*	i	0%	9	1%	-2%
Nc1cccc2ccccc12	/	/	/	58	/	/
CC(C)c1ccccc1OCC(=O)N1CCN(Cc2nc(N)c3ccccc3n2)CC1	/	/	/	-5	/	/
CN1C(=O)C(Cc2ccsc2)C(=O)N(C)C1=O	0%	28µM*	-8%	4	-3%	?
O=C1NC(=O)C(=Cc2cccc(OCCOc3ccccc3)c2)C(=O)N1	0%	-67%	-19%	-31*	-7%	-3%
CN1CCN(c2ccc(/C=C3\C(=O)NC(=S)N(c4cccc(Br)c4)C3=O)o2)CC1	6%	i	25µM*	-1	22µM*	2%
CN1C(=O)C(=Cc2ccccc2OCc2ccc(Cl)cc2)C(=O)N(C)C1=O	5%	-5%	6%	-6	-10%	-4%
CC(C)NC(=O)NC(=O)CCl	/	/	/	4	/	/
Cc1cccc(OCC(=O)N2CCN(Cc3cccnc3)CC2)c1	-1%	-22%	-7%	-33*	-1%	1%
CSc1ccc(CN2CCN(Cc3ccccc3Cl)CC2)cc1	13%	i	2%	-31*	-2%	4%
O=c1c2ccccc2sn1-c1ccc(Cl)cc1	26%	-52%	-26%	-52*	-10%	7%
Cc1ccc(OCC(=O)N2CCN(Cc3cccnc3)CC2)cc1	-1%	-19%	-5%	-32*	-7%	-10%
Cc1ccc(OCC(=O)N2CCN(Cc3ccc(F)cc3)CC2)cc1	-1%	-29%	/	-22	/	/
C[N+]12CCC(CC1)C(C(O)(c1ccccc1)c1cccs1)C2 (stereo unspecified)	/	-10%[57.5 µM]	0%	-36*	0%	-4%
COc1ccc(CN2C(=O)NC(=O)/C(=C\c3cccc(OC)c3OC)C2=O)cc1	1%	i	-17%	-31*	0%	1%
COc1cc(C2SCC(=O)Nc3[nH]ncc32)ccc1OC(C)C (stereo unspecified)	/	/	/	2	/	/
CSc1ccc(CN2CCN(C(=O)COc3cccc(C)c3)CC2)cc1	-1%	-35%	4%	-15	0%	5%
CCCCNC(=O)/C(C#N)=c1\s/c(=C\c2ccccc2OC(F)F)c(=O)n1CCCOC	?	i	8.9µM*	3	?	4%
O=C1NC(=O)C(=Cc2cc(Cl)ccc2OCc2ccc(C(=O)O)cc2)C(=O)N1	6%	-22%	0%	-90*	-1%	-6%
Fc1ccccc1C1NCc2ccccc2-n2cccc21 (stereo unspecified)	/	/	/	-4	/	/
CCc1ccc(C2SCC(=O)Nc3n[nH]c(C)c32)cc1 (stereo unspecified)	/	/	/	0	/	/
OCC1CN2CCC1CC2 (stereo unspecified)	/	/	/	2	/	/
